Source: PubChem BioAssay (Tox21)
Results filed as inconclusive are left out. Unmarked numbers belong to inactive results. The source made the active and inactive calls. The call rests on the fitted dose curve; in most records, active means well fitted curve in the direction sought with a large enough effect in the repeat runs; inconclusive means weak or mixed curves; inactive means no such curve, though single readings can be large; an effect the other way counts as inactive or inconclusive. Non-standard residues stand in square brackets, D forms with d. Residues, ends and D or L forms follow the SMILES beside them. *: point of attachment. Sta = CC(C)C[C@H](N)[C@@H](O)CC(=O)O; Isovaleryl = CC(C)CC(=O)*

assay: A CellTox Green Cytotoxicity Assay to monitor cytotoxicity in HepG2 cells - 24 hour (AID 1224878); settings: CellTox Green fluorescence; series mostly up to 76.8 µM; cytotoxicity: at the top concentration; further: nearly all actives have a fitted effect of over 45% in size; further: potency means the concentration at half of the fitted maximal effect
Outline: (§1)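 Read-out is fluorescence of a cyanine dye excluded from live cells that stains DNA of dead HepG2 cells, with signal proportional to cytotoxicity. Plates were read at 0, 8, 16, 24, 32 and 40 h after compound addition.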
On the % scale 0 is the no-effect control and ±100 the full control effect.

Row | Compound | cytotoxicity | Potency
1 | CC(C)CC(=O)N[C@H](C(=O)N[C@H](C(=O)N[C@@H](CC(C)C)[C@@H](O)CC(=O)N[C@@H](C)C(=O)N[C@@H](CC(C)C)[C@@H](O)CC(=O)O)C(C)C)C(C)C (Isovaleryl-VV[Sta]A[Sta]-OH) | -5.34% [at 35.3 µM] | –
2 | CCCCCCC(=O)c1ccccc1 | 0.826% | –
3 | CNC(=O)c1c(I)c(NC(C)=O)c(I)c(C(=O)O)c1I | -15.7% [at 35.3 µM] | –
4 | CCCCCCCCCCCCCC(=O)OCC | 0.262% | –
5 | C=CCN(CC=C)CC=C | -12.1% | –
6 | CC(O)C(CO)C(C)O (centres undefined) | -9.37% | –
7 | O=C(O)/C=C(\CC(=O)O)C(=O)O | -3.55% [at 35.3 µM] | –
8 | CC(=O)Nc1ccc(S(=O)(=O)Nc2cc(C)on2)cc1 | -14.1% [at 35.3 µM] | –
9 | C[C@@H](CN1CC(=O)NC(=O)C1)N1CC(=O)NC(=O)C1 | 4.79% [at 35.3 µM] | –
10 | CCN(CC)CC | 0.62% | –
11 | CC/C=C/CCCCCCCCCCOC(C)=O | -21.7% | –
12 | COC(=O)c1ccc(C(=O)O)cc1 | -15.3% | –
13 | COC(=O)C(c1ccccc1Cl)N1CCc2sccc2C1 (centres undefined) | -0.609% [at 35.3 µM] | –
14 | CCCCOCCCC | 11.5% | –
15 | Cc1ccc2ccccc2n1 | -9.57% | –
16 | Cc1ccccc1OCC(=O)O | 2.11% | –

Row | Compound | cytotoxicity | Potency
17 | O=C(O)Cc1c(Cl)ccc(Cl)c1Cl | 1.93% | –
18 | CCCCCCCCCCCCCCBr | -8.45% | –
19 | C=C(C)C(=O)OCCOC1CC2CC1C1C=CCC21 (centres undefined) | -2.36% | –
20 | COC(=O)/C=C(\C)CCC=C(C)C | -10.8% | –
21 | Clc1cc(Cl)c(Cl)c(Cl)c1Cl | 0.4% | –
22 | CCCc1ncc(C(=O)O)s1 | 4.29% [at 35.3 µM] | –
23 | Cc1cc(C)c(N)c(Cl)c1 | -5.93% | –
24 | CC(C)C(=O)Nc1cccc(C2CN3CCSC3=N2)c1 (centres undefined) | -11.1% [at 35.3 µM] | –
25 | COc1cc(C(=O)NC2CCCNC2)cc(OC)c1OC (centres undefined) | -41.6% [at 35.3 µM] | –
26 | CCO/C=C1\N=C(c2ccccc2)OC1=O | 10.8% | –
27 | CC(C)(C)C(=O)NCCCC(=O)O | -15.9% [at 35.3 µM] | –
28 | C=CCCCCCCCCCCCCCC | 1.07% [at 15.8 µM] | –
29 | Clc1ccc2c(c1)Nc1ccccc1S2 | -17.1% [at 35.3 µM] | –
30 | Cc1ccc2cccnc2c1 | -1.29% | –
31 | Cc1ccc(OC(=O)CC(C)C)cc1 | 20.8% | –
32 | CC(=O)c1c(C)cc(C(C)(C)C)cc1C | – | 34.7 µM (active)

assay: A CellTox Green Cytotoxicity Assay to monitor cytotoxicity in HepG2 cells - 40 hour (AID 1224879); settings: CellTox Green fluorescence; series mostly up to 76.8 µM; cytotoxicity increase: at the top concentration; further: nearly all actives have a fitted effect of over 40% in size; further: potency means the concentration at half of the fitted maximal effect
Outline: as §1

Row | Compound | cytotoxicity increase | Potency
33 | CC(C)CC(=O)N[C@H](C(=O)N[C@H](C(=O)N[C@@H](CC(C)C)[C@@H](O)CC(=O)N[C@@H](C)C(=O)N[C@@H](CC(C)C)[C@@H](O)CC(=O)O)C(C)C)C(C)C (Isovaleryl-VV[Sta]A[Sta]-OH) | -5% [at 35.3 µM] | –
34 | CCCCCCC(=O)c1ccccc1 | -1.04% | –
35 | CNC(=O)c1c(I)c(NC(C)=O)c(I)c(C(=O)O)c1I | -1.14% [at 35.3 µM] | –
36 | CCCCCCCCCCCCCC(=O)OCC | -0.926% | –
37 | C=CCN(CC=C)CC=C | -9.06% | –
38 | CC(O)C(CO)C(C)O (centres undefined) | -12.5% | –
39 | O=C(O)/C=C(\CC(=O)O)C(=O)O | 1.07% [at 35.3 µM] | –
40 | CC(=O)Nc1ccc(S(=O)(=O)Nc2cc(C)on2)cc1 | -7.64% [at 35.3 µM] | –
41 | C[C@@H](CN1CC(=O)NC(=O)C1)N1CC(=O)NC(=O)C1 | 13.8% [at 35.3 µM] | –
42 | CCN(CC)CC | -4.78% | –
43 | CCCCCCCCOCCC#N | – | 15.5 µM (active)
44 | CC/C=C/CCCCCCCCCCOC(C)=O | -19.8% | –
45 | COC(=O)c1ccc(C(=O)O)cc1 | -14% | –
46 | COC(=O)C(c1ccccc1Cl)N1CCc2sccc2C1 (centres undefined) | 1.53% [at 35.3 µM] | –
47 | CCCCOCCCC | 11.2% | –
48 | Cc1ccc2ccccc2n1 | -9.42% | –
49 | CC(C)(C)c1ccc(N)cc1 | – | 61.7 µM (active)

Row | Compound | cytotoxicity increase | Potency
50 | Cc1ccccc1OCC(=O)O | 3.13% | –
51 | O=C(O)Cc1c(Cl)ccc(Cl)c1Cl | -2.32% | –
52 | CCCCCCCCCCCCCCBr | -11.4% | –
53 | C=C(C)C(=O)OCCOC1CC2CC1C1C=CCC21 (centres undefined) | -4.12% | –
54 | COC(=O)/C=C(\C)CCC=C(C)C | -6.42% | –
55 | Clc1cc(Cl)c(Cl)c(Cl)c1Cl | -0.994% | –
56 | CCCc1ncc(C(=O)O)s1 | 8.74% [at 35.3 µM] | –
57 | Cc1cc(C)c(N)c(Cl)c1 | -5.57% | –
58 | CC(C)C(=O)Nc1cccc(C2CN3CCSC3=N2)c1 (centres undefined) | -8.4% [at 35.3 µM] | –
59 | COc1cc(C(=O)NC2CCCNC2)cc(OC)c1OC (centres undefined) | -42.8% [at 35.3 µM] | –
60 | CCO/C=C1\N=C(c2ccccc2)OC1=O | 11.9% | –
61 | CC(C)(C)C(=O)NCCCC(=O)O | -15.6% [at 35.3 µM] | –
62 | C=CCCCCCCCCCCCCCC | -1.48% [at 15.8 µM] | –
63 | Clc1ccc2c(c1)Nc1ccccc1S2 | -2.69% [at 35.3 µM] | –
64 | Cc1ccc2cccnc2c1 | 3.85% | –
65 | Cc1ccc(OC(=O)CC(C)C)cc1 | 21.8% | –
66 | CC(=O)c1c(C)cc(C(C)(C)C)cc1C | – | 38.9 µM (active)

assay: qHTS RealTime-Glo MT Cell Viability Assay in HEK293 cells - 0 hour (AID 1224880); settings: RealTime-Glo luminescence; series mostly up to 76.8 µM; activity change, negative = cytotoxicity: at the top concentration; further: top concentration of the series differs between compounds; nearly all actives have a fitted effect of over 45% in size
Outline: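 Cells were seeded together with NanoLuc luciferase and a prosubstrate that viable cells reduce to a luciferase substrate. After a 5 h incubation at 37 C/5% CO2, compounds were added and luminescence was measured repeatedly during 40 h of treatment.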

Row | Compound | activity change, negative = cytotoxicity
67 | CC(C)CC(=O)N[C@H](C(=O)N[C@H](C(=O)N[C@@H](CC(C)C)[C@@H](O)CC(=O)N[C@@H](C)C(=O)N[C@@H](CC(C)C)[C@@H](O)CC(=O)O)C(C)C)C(C)C (Isovaleryl-VV[Sta]A[Sta]-OH) | 4.77% [at 35.3 µM]
68 | CCCCCCC(=O)c1ccccc1 | -0.586%
69 | CNC(=O)c1c(I)c(NC(C)=O)c(I)c(C(=O)O)c1I | 9.36% [at 35.3 µM]
70 | CCCCCCCCCCCCCC(=O)OCC | -3.54%
71 | C=CCN(CC=C)CC=C | 12.8%
72 | O=C(O)CCC(=O)Nc1ccc(S(=O)(=O)Nc2nccs2)cc1 | -20.7% [at 35.3 µM]
73 | CC(O)C(CO)C(C)O (centres undefined) | -5.99%
74 | O=C(O)/C=C(\CC(=O)O)C(=O)O | 10.1% [at 35.3 µM]
75 | CC(=O)Nc1ccc(S(=O)(=O)Nc2cc(C)on2)cc1 | 3.51% [at 35.3 µM]
76 | C[C@@H](CN1CC(=O)NC(=O)C1)N1CC(=O)NC(=O)C1 | -13.6% [at 35.3 µM]
77 | CCN(CC)CC | 9.76%
78 | CCCCCCCCOCCC#N | 0.705%
79 | CC/C=C/CCCCCCCCCCOC(C)=O | -8.93%
80 | CC/C=C\CCOC(=O)c1ccccc1 | -12.4%
81 | COC(=O)c1ccc(C(=O)O)cc1 | -7.1%
82 | COC(=O)C(c1ccccc1Cl)N1CCc2sccc2C1 (centres undefined) | -0.233% [at 35.3 µM]
83 | CCCCOCCCC | 12.3%
84 | Cc1ccc2ccccc2n1 | -1.37%
85 | CC(C)(C)c1ccc(N)cc1 | 13.1%

Row | Compound | activity change, negative = cytotoxicity
86 | Cc1ccccc1OCC(=O)O | 1.83%
87 | O=C(O)Cc1c(Cl)ccc(Cl)c1Cl | -13%
88 | CCCCCCCCCCCCCCBr | 1.52%
89 | C=C(C)C(=O)OCCOC1CC2CC1C1C=CCC21 (centres undefined) | 2.64%
90 | CCCCCCCC(=O)N(C)C | -5.21%
91 | COC(=O)/C=C(\C)CCC=C(C)C | 0.0316%
92 | Clc1cc(Cl)c(Cl)c(Cl)c1Cl | 0.348%
93 | CCCc1ncc(C(=O)O)s1 | 1.86% [at 35.3 µM]
94 | Cc1cc(C)c(N)c(Cl)c1 | -9.17%
95 | CC(C)C(=O)Nc1cccc(C2CN3CCSC3=N2)c1 (centres undefined) | -4.97% [at 35.3 µM]
96 | COc1cc(C(=O)NC2CCCNC2)cc(OC)c1OC (centres undefined) | 10% [at 35.3 µM]
97 | CCO/C=C1\N=C(c2ccccc2)OC1=O | 6.09%
98 | CCCC(=O)C(CC)Sc1ccoc1C (centres undefined) | 3.5%
99 | CC(C)(C)C(=O)NCCCC(=O)O | 0.147% [at 35.3 µM]
100 | C=CCCCCCCCCCCCCCC | -0.897% [at 15.8 µM]
101 | Clc1ccc2c(c1)Nc1ccccc1S2 | 6.19% [at 35.3 µM]
102 | Cc1ccc2cccnc2c1 | 8.66%
103 | Cc1ccc(OC(=O)CC(C)C)cc1 | -2.15%
104 | CC(=O)c1c(C)cc(C(C)(C)C)cc1C | -12.3%
